# Data: PubChem BioAssay AID817 (Emory University Molecular Libraries Screening Center, 2007)
# Among all 140,000 compounds or so, about 300 (0.21%) were called active. The sample holds actives, similar compounds and a random draw of the others, so the mix is not that of the screen.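 The calls were made as follows: active = z-score above 3 at both the 24 hr and the 30 hr optical density reads; inactive = the rest, inconclusive results apart.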
# Experiment: growth rescue of sdo1-depleted yeast, primary screen, S. cerevisiae, bone marrow failure model (AID 817);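 also: z-score against mean and SD of all compound wells on the same plate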
# Settings: S. cerevisiae sdo1-depleted JHY4D growth rescue, at 10 µM, stronger effect = higher value, pdr5 snq2 efflux-pump mutant strain
# [1] = OD600, measured here: growth rescue at 24 h
Compound,z-score (OD600 30 h),z-score [1]
C[C@@H]1NC(=O)c2cc([N+](=O)[O-])cc(F)c2NCCC[C@@H](C(N)=O)NC(=O)[C@H](CC(N)=O)NC1=O,0.86 (inactive),0.49
CCCn1c(C)cc(/C=C(\C#N)C(=O)OCC(=O)Nc2cc(OC)c(OC)c(OC)c2)c1C,-0.22 (inactive),-0.65
Cc1nnnn1/C(=C\c1ccccc1)C(=O)OCC(=O)N1CC2(C)CC1CC(C)(C)C2 (stereo not given),-1.27 (inactive),-0.83
Oc1c(Br)cccc1/C=N/Nc1c(F)c(F)c(F)c(F)c1F,-1.2 (inactive),-1.07
Cn1cccc1/C=C1\SC(=S)N(NC(=O)c2ccc(Cl)cc2)C1=O,-1.05 (inactive),-0.65
CCC(=O)Nc1nc(OC)cc(OC)n1,0.5 (inactive),-0.32
CCn1c(/C=N/NC(=O)c2ccc(OC)cc2)nc2ccccc21,-1.61 (inactive),-0.95
Cc1cccc(C(=O)OCC(=O)Nc2sc3c(c2C#N)CCC3)c1,1.54 (inactive),1.79
C=CCc1ccccc1OCC(=O)N/N=C/c1ccccc1OCC,0.63 (inactive),0.43
O=C(CSc1nnc(-c2ccncc2)o1)NCc1ccc(Cl)cc1,0.26 (inactive),-0.05
O=C(COC(=O)/C=C/c1nc2ccccc2s1)Nc1ccccc1Oc1ccccc1,-0.21 (inactive),0.04
COc1ccc(C(=O)CSc2nnc(NC(=O)C3CC(=O)N(c4cccc(OC)c4)C3)s2)cc1 (stereo not given),-0.16 (inactive),0.63
COc1ccc(-c2nnco2)cc1OC,12.4 (active),7.83
CCOC(=O)C1=C(c2ccc(OC)cc2)C(=O)c2ccccc2C1=O,-1.39 (inactive),-0.65
CCCc1cc(=O)[nH]c(SCC(=O)N2CCN(S(=O)(=O)c3ccc(C)cc3C)CC2)n1,0.64 (inactive),0.59
O=C(/C=C/c1ccc(F)cc1)Nc1cccc(S(=O)(=O)Nc2cccc(C(F)(F)F)c2)c1,-0.39 (inactive),-0.2
COc1ccc(OCC(O)CNC(=O)Nc2ccc(Cl)cc2)cc1 (stereo not given),0.9 (inactive),0.68
NS(=O)(=O)c1cc(C(=O)NCCOc2ccccc2)c(Cl)cc1Cl,-0.22 (inactive),-0.02
Cc1ccccc1NC(=S)N(CCCN1CCOCC1)Cc1cccs1,0.26 (inactive),0.42
COc1cc(CC(=O)N/N=C/c2ccccc2)c([N+](=O)[O-])cc1OC,0.66 (inactive),0.79

Compound,z-score (OD600 30 h),z-score [1]
COc1ccc(COC(=O)N/N=C(\C)CC(=O)Nc2ccc(Cl)cc2)cc1,-0.6 (inactive),-0.79
CC(=O)c1cc(-c2ccccc2)n(CCC(=O)NC2CCCCCC2)c1C,-1.63 (inactive),-1.27
CN(C)c1ccc(Nc2c3c4c(cccc4n(C)c2=O)C(=O)c2ccccc2-3)cc1,12.3 (active),10.3
O=C1NC(c2ccccc2)CCC1(Cl)Cl (stereo not given),0.83 (inactive),-0.01
Clc1cccc(CN2COc3c(cc(Cl)c4cccnc34)C2)c1,-1.42 (inactive),1.02
O=C(Nc1ccc(CSc2ccccc2)cc1)c1ccc(CN2CCOCC2)cc1,-1.65 (inactive),-1.3
CCc1cccc(CC)c1NC(=S)NCc1ccc2[nH]c(C)cc2c1,-0.04 (inactive),0.97
O=C(Cc1cccc2ccccc12)NCCC1=CCCCC1,-0.77 (inactive),-0.75
CCCCC(NS(=O)(=O)c1ccc(C)cc1)C(=O)Oc1ccc2c3c(c(=O)oc2c1)CCC3 (stereo not given),3.73 (inactive),0.78
CC(C)=C(NC(=O)c1ccccc1)C(=O)N/N=C(\C)c1ccccc1O,1.49 (inactive),2.26
COc1ccc(CC(=O)Nc2cc(S(=O)(=O)N3CCCCC3)ccc2N2CCN(C)CC2)cc1,0.01 (inactive),-0.4
COc1ccc(C(C[N+](=O)[O-])n2nc(C)cc2C)cc1 (stereo not given),-2.03 (inactive),-0.33
O=C(CCN1C(=O)c2ccccc2C1=O)C1=NN[C@@H]2C(=O)N(c3ccc(F)cc3)C(=O)[C@H]12,0.12 (inactive),-0.42
CCN(CC)c1ccc(C(=O)N/N=C(\C)c2cccc(OC)c2)cc1,0.86 (inactive),0.18
CCOC(=O)c1c(NC(=S)Nc2ccccc2C)sc2c1CCC2,-0.66 (inactive),0.75
COc1ccc(OC(C)C(=O)NCCc2nc3ccccc3[nH]2)cc1 (stereo not given),0.82 (inactive),-0.04
O=C(NC(=S)Nc1ccc2oc(=O)ccc2c1)c1ccc(-c2cccc(Cl)c2Cl)o1,-0.64 (inactive),0.44
CCOc1ccccc1C1CC(c2cccc(NS(C)(=O)=O)c2)=NN1C(=O)c1ccccc1 (stereo not given),-0.43 (inactive),-0.52
CC(C)CCNC(=O)c1cccnc1Sc1ccccc1,0.7 (inactive),0.32
O=[N+]([O-])c1cccc(C2=NCCS2)c1,0.63 (inactive),0.08
